Test results as given in PubChem BioAssay (NCATS).
Several values for one entry are separate records, joined by “and”; a condition that tells them apart may be missing. Equal values may be shown once. Results filed as inconclusive are left out. Activity calls are given as the source filed them. Unless noted, calls come from the whole dose curve; as a rule, active = well fitted curve in the direction sought with a large enough effect; inconclusive = small, poorly fitted or top-dose-only effect, or another doubt; inactive = no such curve, though single readings can be large; an effect the other way counts as inactive or inconclusive.

Columns and labels:
[1] = Cell Viability - BJ (AID 421; calls by dose curve;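 note: potency is the fitted concentration of half-maximal effect; cells exposed to compound for 40 hours at 37 °C before readout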); settings: BJ fibroblast viability, qHTS
In short: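 Cytotoxicity as drop in intracellular ATP (CellTiter-Glo, 20 min RT) after 40 hr compound exposure of BJ fibroblasts at 37 °C. Titrations scaled between DMSO and 100 uM tamoxifen, Hill-fitted for AC50.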

[2] = Cell Viability - Hek293 (AID 427;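 active = compounds whose dose-response curve shows a full or clear partial loss of cell viability, called from curve shape rather than a numeric limit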;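 note: potency is the fitted concentration of half-maximal effect; cells exposed to compound for 40 hours at 37 °C before reading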); settings: qHTS
In short: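 Luminescent ATP content (CellTiter-Glo, 20 min at room temperature) was measured after a 40 hr, 37 °C compound exposure of HEK293 cells. AC50 values came from Hill-equation fits of qHTS concentration-response data normalized to DMSO and 100 uM tamoxifen.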

[3] = Cell Viability - HepG2 (AID 433; calls by dose curve;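 note: potency is the fitted concentration of half-maximal effect; potency for ATP loss meaning cytotoxicity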); settings: qHTS
In short: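 Read-out is luciferase-based quantitation of cellular ATP as a measure of viable HepG2 cells after 40 h treatment at 37 °C. Signal decrease is scaled between DMSO-only and 100 uM tamoxifen controls, with AC50 fitted by the Hill equation.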

[4] = Cell Viability - MRC5 (AID 434; calls by dose curve;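 note: potency is the fitted concentration of half-maximal effect; cells exposed to compound for 40 hours at 37 °C; potency reflects cytotoxicity seen as loss of intracellular ATP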); settings: MRC5 lung fibroblast viability, qHTS
In short: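 AC50 values come from Hill-equation fits of intracellular ATP loss, measured by CellTiter-Glo luminescence. Normal lung fibroblasts (MRC5) had 40 hr compound treatment at 37 C, normalized between DMSO and 100 uM tamoxifen.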

[5] = Cell Viability - SK-N-SH (AID 435; calls by dose curve;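 note: potency is the fitted concentration of half-maximal effect; compound exposure lasted 40 h at 37 °C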); settings: SK-N-SH neuroblastoma cell viability qHTS
In short: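 Luminescent ATP signal served as the viability read-out after 40 hours of compound treatment of human neuroblastoma SK-N-SH cells. Concentration-response data, scaled between DMSO and 100 uM tamoxifen, gave AC50 values by standard Hill modeling.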

[6] = biological target: Mitogen-activated protein kinase 10 (Mus musculus) (UniProt Q61831); assay: JNK3 AlphaScreen Assay (AID 530; active = well fitted curve in either direction with a large enough effect, not every such curve was filed as active;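 note: kinase came from lysate of stimulated human HepG2 cells; signal reports phosphorylation of biotinylated GST-cJun 1-79 at Ser73 with 10 µM ATP; % is set by controls: 0 for no effect and ±100 for the full control effect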); settings: JNK3 lysate, c-Jun phosphorylation; series mostly up to 57.1 µM
In short: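 Kinase buffer: 20 mM Tris-HCl pH 7.6, 10 mM MgCl2, 1 mM DTT, 0.1 mM Na3VO4, 0.01% Tween-20; ATP 10 uM. Substrate biotin-GST-cJun(1-79), enzyme from activated HepG2 lysates. Detection by Ser73 phospho-antibody AlphaScreen.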

[7] = Cell Viability - N2a (AID 540); settings: N2a mouse neuroblastoma cell viability; at 92.2 µM (top of the series);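 note: cells exposed to compound for 40 h at 37 °C; plate controls were DMSO alone for no effect and tamoxifen control for full effect; nearly all actives have a fitted effect of over 45% in size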
In short: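 In this qHTS cytotoxicity screen, ATP-dependent luciferase luminescence reports viable N2a cells after a 40 hr compound exposure in complete culture medium. Potencies are AC50 values from standard Hill equation fits.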

[8] = Cell Viability - NIH 3T3 (AID 541); settings: NIH 3T3 cell viability, qHTS; activity change, negative = cytotoxicity: at 92.2 µM (top of the series);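 note: plate controls were DMSO alone for no effect and tamoxifen positive control for full effect; nearly all actives have a fitted effect of over 25% in size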
In short: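 In this cytotoxicity screen, acute toxicity is scored as an ATP drop measured by CellTiter-Glo in NIH 3T3 fibroblasts following a 40 hr, 37 °C incubation with compound.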

[9] = Cell Viability - HUV-EC-C (AID 542); settings: HUV-EC-C endothelial cell viability, qHTS; series mostly up to 92.2 µM; note: % is set by controls: 0 for no effect and ±100 for the full control effect; nearly all actives have a fitted effect of over 35% in size
In short: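 Concentration-dependent ATP loss in HUV-EC-C cells is the measure. Exposure lasts 40 hr at 37 °C; luminescence follows CellTiter-Glo addition, and Hill fits give AC50.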

[10] = Cell Viability - H-4-II-E (AID 543); settings: H-4-II-E rat hepatoma viability; series mostly up to 92.2 µM; note: nearly all actives have a fitted effect of over 35% in size; note: potency is the fitted concentration of half-maximal effect
In short: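 AC50 from Hill-modelled qHTS concentration-response curves. H-4-II-E rat hepatoma cells in complete medium, 40 hr exposure at 37 °C, viability by CellTiter-Glo ATP luminescence.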

[11] = Cell Viability - SH-SY5Y (AID 544); settings: SH-SY5Y neuroblastoma cell viability; series mostly up to 92.2 µM; note: nearly all actives have a fitted effect of over 55% in size; note: potency is the fitted concentration of half-maximal effect
In short: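 Quantitative HTS in SH-SY5Y neuroblastoma cells, 40 hr treatment at 37 °C, ATP content by luciferase luminescence; AC50 from Hill fits.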

[12] = Cell Viability - Renal Proximal Tubule (AID 545); settings: renal proximal tubule cells viability, primary cells of rat origin; at 91.7 µM (top of the series);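 note: 0% = DMSO only and -100% = 100 µM tamoxifen; nearly all actives have a fitted effect of over 40% in size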
In short: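 Luminescent ATP signal (CellTiter-Glo) served as the viability read-out after 40 hr compound exposure of freshly isolated rat proximal tubule cells at 37 °C. Concentration-dependent ATP loss was fitted with the Hill equation to give AC50.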

[13] = biological target: Glucocorticoid receptor (Homo sapiens) (UniProt P04150); assay: GR-GFP Redistribution (AID 450;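 active = compounds whose dose series gives a full or clear partial fitted curve of increased nuclear translocation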; note: potency is the fitted concentration of half-maximal effect); settings: U2OS GR-GFP nuclear translocation, laser cytometry, 2 h
Glucocorticoid receptor (Homo sapiens), sequence (P04150 whole entry, looked up, the tested form may be a part): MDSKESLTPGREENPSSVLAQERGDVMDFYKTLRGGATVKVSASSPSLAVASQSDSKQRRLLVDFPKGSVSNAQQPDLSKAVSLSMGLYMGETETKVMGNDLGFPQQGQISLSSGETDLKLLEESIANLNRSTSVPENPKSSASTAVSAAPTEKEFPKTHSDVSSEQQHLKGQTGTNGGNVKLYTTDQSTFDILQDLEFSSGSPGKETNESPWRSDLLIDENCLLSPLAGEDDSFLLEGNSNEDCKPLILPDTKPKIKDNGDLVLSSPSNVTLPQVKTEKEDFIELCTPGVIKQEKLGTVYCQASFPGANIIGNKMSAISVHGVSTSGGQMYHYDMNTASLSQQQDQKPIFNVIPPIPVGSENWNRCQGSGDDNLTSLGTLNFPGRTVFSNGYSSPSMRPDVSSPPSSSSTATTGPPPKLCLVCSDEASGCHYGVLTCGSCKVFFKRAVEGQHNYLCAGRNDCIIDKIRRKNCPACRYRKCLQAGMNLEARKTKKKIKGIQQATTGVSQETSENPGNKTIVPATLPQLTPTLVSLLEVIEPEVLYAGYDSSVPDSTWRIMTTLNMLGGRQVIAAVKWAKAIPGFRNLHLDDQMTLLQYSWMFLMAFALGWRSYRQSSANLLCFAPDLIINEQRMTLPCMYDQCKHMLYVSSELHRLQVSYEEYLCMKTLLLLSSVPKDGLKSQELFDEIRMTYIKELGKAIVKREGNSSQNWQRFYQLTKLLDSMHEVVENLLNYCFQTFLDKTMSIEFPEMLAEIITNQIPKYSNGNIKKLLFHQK

[14] = biological target: Glucocorticoid receptor (Homo sapiens) (UniProt P04150); assay: GR-EFC Redistribution (AID 451; calls by dose curve; note: potency is the fitted concentration of half-maximal effect); settings: CHO-K1 GR-EFC translocation, beta-gal luminescence, 2 h
In short: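 Translocation of GR-ED fusion to nuclear EA restores b-gal, read by luminescence after 1 h room-temperature detection. Engineered CHO-K1 biosensor cells, 1,000/well, exposed 2 h at 37 C to titrations up to 46 uM final.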

ClC(Cl)Cl
inactive: Potency [1] > 92 µM | Potency [2] > 92 µM | Potency [3] > 92 µM | Potency [4] > 92 µM | Potency [5] > 92 µM | outcome [6] | activity change, negative = cytotoxicity [7] -12.8% | activity change, negative = cytotoxicity [8] -17.2% | Potency [9] | Potency [10] | Potency [11] | activity change, negative = cytotoxicity [12] -11.2%

C[C@H](CCC(=O)O)[C@H]1CC[C@H]2[C@@H]3CC[C@@H]4C[C@H](O)CC[C@]4(C)[C@H]3C[C@H](O)[C@]12C
active: activity change, negative = cytotoxicity [8] -91.1%
inactive: Potency [1] > 92 µM | Potency [2] > 92 µM | Potency [3] > 92 µM | Potency [4] > 92 µM | Potency [5] > 92 µM | outcome [6] | activity change, negative = cytotoxicity [7] -18.5% | Potency [9] | Potency [10] | Potency [11] | activity change, negative = cytotoxicity [12] -13.4%

OCl
inactive: Potency [1] > 92 µM | Potency [2] > 92 µM | Potency [3] > 92 µM | Potency [4] > 92 µM | Potency [5] > 92 µM | outcome [6] | activity change, negative = cytotoxicity [7] -0.881% | activity change, negative = cytotoxicity [8] -13.5% | Potency [9] | Potency [10] | Potency [11] | activity change, negative = cytotoxicity [12] 2.44%

CC1=CC(=O)NS(=O)(=O)O1
inactive: Potency [1] > 92 µM | Potency [2] > 92 µM | Potency [3] > 92 µM | Potency [4] > 92 µM | Potency [5] > 92 µM | outcome [6] | activity change, negative = cytotoxicity [7] -19.6% | activity change, negative = cytotoxicity [8] -8.99% | Potency [9] | Potency [10] | Potency [11] | activity change, negative = cytotoxicity [12] -8.28%

OCC(O)CO
inactive: Potency [1] > 92 µM | Potency [2] > 92 µM | Potency [3] > 92 µM | Potency [4] > 92 µM | Potency [5] > 92 µM | outcome [6] | activity change, negative = cytotoxicity [7] -3.4% and 8.03% | activity change, negative = cytotoxicity [8] -10.7% and -2.8% | Potency [9] | Potency [10] | Potency [11] | activity change, negative = cytotoxicity [12] -12.3% and -5.8%

CO/N=C(/C(=O)N[C@@H]1C(=O)N2C(C(=O)O)=C(COC(N)=O)CS[C@H]12)c1ccco1
inactive: Potency [1] > 92 µM | Potency [2] > 92 µM | Potency [3] > 92 µM | Potency [4] > 92 µM | Potency [5] > 92 µM | outcome [6] | activity change, negative = cytotoxicity [7] 8.73% | activity change, negative = cytotoxicity [8] -7.55% | Potency [9] | Potency [10] | Potency [11] | activity change, negative = cytotoxicity [12] 4.36%

OB(O)O
inactive: Potency [1] > 92 µM | Potency [2] > 92 µM | Potency [3] > 92 µM | Potency [4] > 92 µM | Potency [5] > 92 µM | outcome [6] | activity change, negative = cytotoxicity [7] -10.8% | activity change, negative = cytotoxicity [8] -22.1% | Potency [9] | Potency [10] | Potency [11] | activity change, negative = cytotoxicity [12] -6.9%

CCCCO
inactive: Potency [1] > 92 µM | Potency [2] > 92 µM | Potency [3] > 92 µM | Potency [4] > 92 µM | Potency [5] > 92 µM | outcome [6] | activity change, negative = cytotoxicity [7] -5.68% and -4.88% | activity change, negative = cytotoxicity [8] -12.4% and 2.4% | Potency [9] | Potency [10] | Potency [11] | activity change, negative = cytotoxicity [12] -5.24% and 3.29%

O=P(O)(O)O
inactive: Potency [1] > 92 µM | Potency [2] > 92 µM | Potency [3] > 92 µM | Potency [4] > 92 µM | Potency [5] > 92 µM | outcome [6] | activity change, negative = cytotoxicity [7] -12.4% | activity change, negative = cytotoxicity [8] -8.72% | Potency [9] | Potency [10] | Potency [11] | activity change, negative = cytotoxicity [12] -7.24%

O=c1n(CC2CO2)c(=O)n(CC2CO2)c(=O)n1CC1CO1 (stereo not given)
active: Potency [1] 30.6 µM | Potency [4] 51.4 µM | activity change, negative = cytotoxicity [8] -138% | Potency [10] 39.8 µM | Potency [11] 0.631 µM | activity change, negative = cytotoxicity [12] -90%

COC(=O)c1ccccc1O
inactive: Potency [1] > 92 µM | Potency [2] > 92 µM | Potency [3] > 92 µM | Potency [4] > 92 µM | Potency [5] > 92 µM | outcome [6] | activity change, negative = cytotoxicity [7] 0.567% | activity change, negative = cytotoxicity [8] 6.05% | Potency [9] | Potency [10] | Potency [11] | activity change, negative = cytotoxicity [12] -0.7%

COc1ccc(C[C@H](C)NC[C@@H](O)c2ccc(O)c(NC=O)c2)cc1
inactive: Potency [13] > 46 µM | Potency [14] > 46 µM | outcome [6]

OCc1ccccc1
inactive: Potency [1] > 92 µM | Potency [2] > 92 µM | Potency [3] > 92 µM | Potency [4] > 92 µM | Potency [5] > 92 µM | outcome [6] | activity change, negative = cytotoxicity [7] 4.71% | activity change, negative = cytotoxicity [8] 7.44% | Potency [9] | Potency [10] | Potency [11] | activity change, negative = cytotoxicity [12] -2.17%

Cc1ncc[nH]1
inactive: Potency [1] > 92 µM | Potency [2] > 92 µM | Potency [3] > 92 µM | Potency [4] > 92 µM | Potency [5] > 92 µM | outcome [6] | activity change, negative = cytotoxicity [7] -1.34% | activity change, negative = cytotoxicity [8] -6.23% | Potency [9] | Potency [10] | Potency [11] | activity change, negative = cytotoxicity [12] -3.28%

NCCN
inactive: Potency [1] > 92 µM | Potency [2] > 92 µM | Potency [3] > 92 µM | Potency [4] > 92 µM | Potency [5] > 92 µM | outcome [6] | activity change, negative = cytotoxicity [7] 5.1% | activity change, negative = cytotoxicity [8] -4.12% | Potency [9] | Potency [10] | Potency [11] | activity change, negative = cytotoxicity [12] 7.8%
